Results on eight sequences are retold here after article PMC11006913.

Common to all, as to assay: PBM; 200 nM protein, PBS
Common to all, as to settings: dsDNA, one strand shown

Assay [1] has as its target HESX1 (Homo sapiens, UniProt Q9UBX0 95-180, R165K).
The target in assay [2] is HESX1 (Homo sapiens, UniProt Q9UBX0 95-180).
In assay [3] the target is MSX2 (Homo sapiens, UniProt P35548 130-214, R199I).
In assay [4] the target is ALX1 (Homo sapiens, UniProt Q15699 118-204, L144V).
Assay [5] addresses ALX1 (Homo sapiens, UniProt Q15699 118-204, L144R).
For assay [6], the target named is MSX2 (Homo sapiens, UniProt P35548 130-214).
MSX2 (Homo sapiens, UniProt P35548 130-214), sequence (P35548 130-214): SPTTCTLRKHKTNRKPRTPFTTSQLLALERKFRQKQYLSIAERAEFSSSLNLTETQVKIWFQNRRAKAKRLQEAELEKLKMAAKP
Assay [7] concerns the target HESX1 (Homo sapiens, UniProt Q9UBX0 95-180, R109Q).
Assay [8] deals with PROP1 (Homo sapiens, UniProt O75360 56-141, R99H).
PROP1 (Homo sapiens, UniProt O75360 56-141, R99H), sequence (O75360 56-141 R99H): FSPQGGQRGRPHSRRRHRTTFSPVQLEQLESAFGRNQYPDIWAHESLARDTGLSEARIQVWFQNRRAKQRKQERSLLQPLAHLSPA
The target of assay [9] is HESX1 (Homo sapiens, UniProt Q9UBX0 95-180, P111T).
HESX1 (Homo sapiens, UniProt Q9UBX0 95-180, P111T), sequence (Q9UBX0 95-180 P111T): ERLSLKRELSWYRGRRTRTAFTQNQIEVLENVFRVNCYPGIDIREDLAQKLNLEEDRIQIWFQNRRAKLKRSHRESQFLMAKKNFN
The target in assay [10] is MSX2 (Homo sapiens, UniProt P35548 130-214, F161Y).
MSX2 (Homo sapiens, UniProt P35548 130-214, F161Y), sequence (P35548 130-214 F161Y): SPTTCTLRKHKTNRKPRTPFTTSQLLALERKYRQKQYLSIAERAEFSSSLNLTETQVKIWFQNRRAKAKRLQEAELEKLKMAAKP
Assay [11] addresses HESX1 (Homo sapiens, UniProt Q9UBX0 95-180, F115L).
Assay [12] concerns the target ALX1 (Homo sapiens, UniProt Q15699 118-204).
Another assay has as its target T1, NKX2-6 (Homo sapiens, UniProt A6NCS4 118-204, R150C).
T1 sequence: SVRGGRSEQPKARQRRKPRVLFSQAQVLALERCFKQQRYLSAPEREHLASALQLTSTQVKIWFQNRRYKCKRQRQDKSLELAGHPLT

Assay [13] has as its target PROP1 (Homo sapiens, UniProt O75360 56-141).
In assay [14] the target is PROP1 (Homo sapiens, UniProt O75360 56-141, F88S).
PROP1 (Homo sapiens, UniProt O75360 56-141, F88S), sequence (O75360 56-141 F88S): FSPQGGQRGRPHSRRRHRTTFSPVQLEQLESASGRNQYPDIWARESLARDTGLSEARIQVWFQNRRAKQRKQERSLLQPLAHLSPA
The target of assay [15] is VAX1 (Homo sapiens, UniProt Q5SQQ9 86-172).
VAX1 (Homo sapiens, UniProt Q5SQQ9 86-172), sequence (Q5SQQ9 86-172): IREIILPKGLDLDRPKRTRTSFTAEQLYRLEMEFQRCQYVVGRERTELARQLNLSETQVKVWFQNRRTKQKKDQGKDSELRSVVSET
Assay [16] concerns the target VAX1 (Homo sapiens, UniProt Q5SQQ9 86-172, T142I).
Assay [17] deals with VAX1 (Homo sapiens, UniProt Q5SQQ9 86-172, K157R).
VAX1 (Homo sapiens, UniProt Q5SQQ9 86-172, K157R), sequence (Q5SQQ9 86-172 K157R): as the sequence (Q5SQQ9 86-172) above, with K72R counted along it

HESX1 (Homo sapiens, UniProt Q9UBX0 95-180, R109Q), sequence (Q9UBX0 95-180 R109Q): as the sequence (Q9UBX0 95-180 P111T) above, with R15Q, T17P counted along it
PROP1 (Homo sapiens, UniProt O75360 56-141), sequence (O75360 56-141): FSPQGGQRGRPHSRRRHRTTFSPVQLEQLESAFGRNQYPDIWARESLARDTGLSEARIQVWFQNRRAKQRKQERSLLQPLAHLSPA
HESX1 (Homo sapiens, UniProt Q9UBX0 95-180), sequence (Q9UBX0 95-180): as the sequence (Q9UBX0 95-180 P111T) above, with T17P counted along it
HESX1 (Homo sapiens, UniProt Q9UBX0 95-180, R165K), sequence (Q9UBX0 95-180 R165K): as the sequence (Q9UBX0 95-180 P111T) above, with T17P, R71K counted along it
HESX1 (Homo sapiens, UniProt Q9UBX0 95-180, F115L), sequence (Q9UBX0 95-180 F115L): as the sequence (Q9UBX0 95-180 P111T) above, with T17P, F21L counted along it
ALX1 (Homo sapiens, UniProt Q15699 118-204), sequence (Q15699 118-204): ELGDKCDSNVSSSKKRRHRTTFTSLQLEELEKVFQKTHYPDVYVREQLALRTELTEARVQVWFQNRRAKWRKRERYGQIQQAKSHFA
VAX1 (Homo sapiens, UniProt Q5SQQ9 86-172, T142I), sequence (Q5SQQ9 86-172 T142I): as the sequence (Q5SQQ9 86-172) above, with T57I counted along it
ALX1 (Homo sapiens, UniProt Q15699 118-204, L144V), sequence (Q15699 118-204 L144V): as the sequence (Q15699 118-204) above, with L27V counted along it
ALX1 (Homo sapiens, UniProt Q15699 118-204, L144R), sequence (Q15699 118-204 L144R): as the sequence (Q15699 118-204) above, with L27R counted along it
MSX2 (Homo sapiens, UniProt P35548 130-214, R199I), sequence (P35548 130-214 R199I): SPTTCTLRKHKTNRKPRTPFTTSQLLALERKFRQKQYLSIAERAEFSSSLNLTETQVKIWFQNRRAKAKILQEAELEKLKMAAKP

Consider AGTAATTG, for which the binding signal in the assay with HESX1 [1] is 11.8 upbm affinity estimate (log intensity, higher = more binding, comparable within an allelic series); in the assay with HESX1 [2], 12 upbm affinity estimate (log intensity, higher = more binding, comparable within an allelic series); with MSX2 [3] it was 12.5 upbm affinity estimate (log intensity, higher = more binding, comparable within an allelic series); with ALX1 [4], 11.4 upbm affinity estimate (log intensity, higher = more binding, comparable within an allelic series); in the assay with ALX1 [5] it was 10.9 upbm affinity estimate (log intensity, higher = more binding, comparable within an allelic series); with MSX2 [6], 13.7 upbm affinity estimate (log intensity, higher = more binding, comparable within an allelic series). The binding signal in the assay with HESX1 [7] was 8.47 upbm affinity estimate (log intensity, higher = more binding, comparable within an allelic series); with PROP1 [8] it was 11 upbm affinity estimate (log intensity, higher = more binding, comparable within an allelic series); with HESX1 [9], 10.3 upbm affinity estimate (log intensity, higher = more binding, comparable within an allelic series); with MSX2 [10], 13.4 upbm affinity estimate (log intensity, higher = more binding, comparable within an allelic series); with HESX1 [11] it was 7.48 upbm affinity estimate (log intensity, higher = more binding, comparable within an allelic series); with ALX1 [12] it was 12 upbm affinity estimate (log intensity, higher = more binding, comparable within an allelic series).
As for AGCCGGTC, the binding signal in the assay with HESX1 [1] is 6.51 upbm affinity estimate (log intensity, higher = more binding, comparable within an allelic series); in the assay with HESX1 [2], 6.44 upbm affinity estimate (log intensity, higher = more binding, comparable within an allelic series); with NKX2-6 it was 9.54 upbm affinity estimate (log intensity, higher = more binding, comparable within an allelic series); in the assay with HESX1 [7], 6.51 upbm affinity estimate (log intensity, higher = more binding, comparable within an allelic series); with HESX1 [9], 6.57 upbm affinity estimate (log intensity, higher = more binding, comparable within an allelic series); with HESX1 [11], 6.52 upbm affinity estimate (log intensity, higher = more binding, comparable within an allelic series).
Take CAAGCCGC: the binding signal with HESX1 [1] was 6.58 upbm affinity estimate (log intensity, higher = more binding, comparable within an allelic series); in the assay with HESX1 [2] it was 6.44 upbm affinity estimate (log intensity, higher = more binding, comparable within an allelic series); with PROP1 [13], 6.56 upbm affinity estimate (log intensity, higher = more binding, comparable within an allelic series); with HESX1 [7] it was 6.54 upbm affinity estimate (log intensity, higher = more binding, comparable within an allelic series); with PROP1 [8] it was 6.8 upbm affinity estimate (log intensity, higher = more binding, comparable within an allelic series); with HESX1 [9], 6.58 upbm affinity estimate (log intensity, higher = more binding, comparable within an allelic series). Further, the binding signal was 6.57 upbm affinity estimate (log intensity, higher = more binding, comparable within an allelic series) with PROP1 [14] and 6.56 upbm affinity estimate (log intensity, higher = more binding, comparable within an allelic series) with HESX1 [11].
In the case of CAGTGCCG, the binding signal is 6.35 upbm affinity estimate (log intensity, higher = more binding, comparable within an allelic series) with HESX1 [1]; 6.41 upbm affinity estimate (log intensity, higher = more binding, comparable within an allelic series) with HESX1 [2]; 6.49 upbm affinity estimate (log intensity, higher = more binding, comparable within an allelic series) in the assay with HESX1 [7]; 7.15 upbm affinity estimate (log intensity, higher = more binding, comparable within an allelic series) in the assay with VAX1 [15]; 6.42 upbm affinity estimate (log intensity, higher = more binding, comparable within an allelic series) with HESX1 [9]; 6.53 upbm affinity estimate (log intensity, higher = more binding, comparable within an allelic series) in the assay with HESX1 [11]. Further, the binding signal was 7.27 upbm affinity estimate (log intensity, higher = more binding, comparable within an allelic series) with VAX1 [16] and 7.09 upbm affinity estimate (log intensity, higher = more binding, comparable within an allelic series) with VAX1 [17].
On to CCGGTCAG, for which the binding signal was 6.41 upbm affinity estimate (log intensity, higher = more binding, comparable within an allelic series) in the assay with HESX1 [1]; 6.5 upbm affinity estimate (log intensity, higher = more binding, comparable within an allelic series) with HESX1 [2]; 6.57 upbm affinity estimate (log intensity, higher = more binding, comparable within an allelic series) in the assay with HESX1 [7]; 6.6 upbm affinity estimate (log intensity, higher = more binding, comparable within an allelic series) in the assay with HESX1 [9]; 6.53 upbm affinity estimate (log intensity, higher = more binding, comparable within an allelic series) in the assay with HESX1 [11].
Regarding CAATATCG, the binding signal with HESX1 [1] was 7.31 upbm affinity estimate (log intensity, higher = more binding, comparable within an allelic series); with HESX1 [2], 7.37 upbm affinity estimate (log intensity, higher = more binding, comparable within an allelic series); in the assay with HESX1 [7] it was 7.14 upbm affinity estimate (log intensity, higher = more binding, comparable within an allelic series); in the assay with HESX1 [9], 7.2 upbm affinity estimate (log intensity, higher = more binding, comparable within an allelic series).
For the sequence GAAAGGCC, the binding signal is 6.41 upbm affinity estimate (log intensity, higher = more binding, comparable within an allelic series) with HESX1 [1]; 6.39 upbm affinity estimate (log intensity, higher = more binding, comparable within an allelic series) in the assay with HESX1 [2]; 6.76 upbm affinity estimate (log intensity, higher = more binding, comparable within an allelic series) with PROP1 [13]; 6.49 upbm affinity estimate (log intensity, higher = more binding, comparable within an allelic series) with HESX1 [7]; 6.79 upbm affinity estimate (log intensity, higher = more binding, comparable within an allelic series) in the assay with PROP1 [8]; 6.47 upbm affinity estimate (log intensity, higher = more binding, comparable within an allelic series) with HESX1 [9]. Also, the binding signal with PROP1 [14] is 6.75 upbm affinity estimate (log intensity, higher = more binding, comparable within an allelic series); in the assay with HESX1 [11] it was 6.63 upbm affinity estimate (log intensity, higher = more binding, comparable within an allelic series).
Take CTTGGCGA: the binding signal with HESX1 [1] is 6.46 upbm affinity estimate (log intensity, higher = more binding, comparable within an allelic series); with HESX1 [2], 6.46 upbm affinity estimate (log intensity, higher = more binding, comparable within an allelic series); with PROP1 [13], 6.63 upbm affinity estimate (log intensity, higher = more binding, comparable within an allelic series); in the assay with HESX1 [7], 6.48 upbm affinity estimate (log intensity, higher = more binding, comparable within an allelic series); with PROP1 [8], 6.61 upbm affinity estimate (log intensity, higher = more binding, comparable within an allelic series); with HESX1 [9] it was 6.51 upbm affinity estimate (log intensity, higher = more binding, comparable within an allelic series). Besides, the binding signal in the assay with PROP1 [14] was 6.64 upbm affinity estimate (log intensity, higher = more binding, comparable within an allelic series); with HESX1 [11], 6.53 upbm affinity estimate (log intensity, higher = more binding, comparable within an allelic series).
